For 9 compounds, growth results are on record in PubChem BioAssay (NCI).

Test in all cases: NCI-60 one-dose screen, 48 h (100 = growth as untreated, 0 = no growth, -100 = all killed)
Common to all, as to settings: 10 µM unless noted

In assay [1] the test system is NCI-H23 lung.
The subject of assay [2] is NCI-H226 lung.
The test system of assay [3] is NCI-H322M lung.
Assay [4] concerns HOP-62 NSCLC.
Assay [5] concerns NCI-H460 lung.
Assay [6] deals with HOP-92 NSCLC.
Assay [7] has as its system A549/ATCC NSCLC.
The subject of assay [8] is 786-0 renal.
In assay [9] the test system is COLO 205 colon.
Assay [10] deals with DU-145 prostate.
The test system of assay [11] is K-562 leukemia.
The subject of assay [12] is MALME-3M melanoma.
For assay [13], the system named is MDA-MB-231 breast.
For assay [14], the system named is RXF 393 renal.
The test system of assay [15] is SF-268 CNS.
Assay [16] has as its system SF-295 CNS.
Assay [17] concerns SF-539 CNS.
In assay [18] the test system is UACC-257 melanoma.
The test system of assay [19] is M14 melanoma.

About 83,000 compounds went through this panel and 20% of them were active in at least one assay; those are over-represented in the sample as a whole.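 Step 1: grow cells in 96-well plates. Step 2: add test compound at a single concentration. Step 3: incubate 48 h. Step 4: record percent growth.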 Values without a mark were called inactive. Activity calls are given as the source filed them. Rule for the calls: active = growth percent below 10; inactive = the rest.

For the compound `O=[N+]([O-])c1c(O)c(CNCCCO)cc(CNCCCO)c1O`, the growth in [1] was 106%; in [2], 101%; in [3] it was 99.5%; in [4], 106%; in [5] it was 119%; in assay [6] it was 90.8%. Besides, the growth was 95.4% in assay [7]; 118% in assay [8]; 120% in [9]; 132% in assay [10]; 95.9% in assay [11]; 109% in assay [12]. For the same compound, the growth in assay [13] was 99.8%; in assay [14], 99.7%; in assay [15], 118%; in assay [16] it was 106%; in [17], 94.6%; in assay [18], 108%. Moreover, in assay [19], the growth was 107%.
Regarding `CC(=O)c1cccc(N(C)S(=O)(=O)c2ccc(C)cc2)c1`, the growth was 93% in assay [1]; 95.7% in [2]; 90.4% in [3]; 92.8% in assay [4]; 104% in assay [5]; 72.3% in assay [6]. The growth in [7] is 95.9%; in assay [8] it was 94%; in assay [9] it was 116%; in assay [10], 98.2%; in assay [11], 47.8%; in [12], 84%. The growth is 93.1% in assay [13]; 116% in assay [14]; 93% in assay [15]; 93.2% in [16]; 79.1% in assay [17]; 94.7% in [18]. Also, the growth in assay [19] was 77.6%.
Consider `O=c1cc(Cl)nc2ccccn12`, for which the growth in assay [1] is 98.8%; in assay [2] it was 106%; in [3], 107%; in [4] it was 103%; in [5] it was 106%; in [6], 94%. In addition, the growth in assay [7] is 107%; in [8], 108%; in assay [9] it was 127%; in assay [10] it was 110%; in assay [11], 110%; in assay [12], 117%. Further, the growth is 120% in [13]; 106% in assay [14]; 112% in assay [15]; 106% in [16]; 102% in assay [17]; 107% in assay [18]. In addition, the growth in assay [19] is 107%.
With `Cc1cc(=O)n(Nc2ccccc2)c(O)c1C#N`, the growth in [1] is 97.4%; in assay [2], 94%; in [3], 92.4%; in [4], 86%; in assay [5] it was 105%; in [6], 102%. The growth in assay [7] was 106%; in assay [8], 101%; in [9] it was 104%; in [10] it was 109%; in [11], 92.5%; in [12], 105%. The growth was 103% in [13]; 124% in [14]; 102% in assay [15]; 101% in assay [16]; 104% in assay [17]; 116% in [18]. Further, the growth in assay [19] was 99.4%.
Consider `CCOC(=O)CNC`, for which the growth in [1] is 101%; in assay [2], 98.8%; in [3] it was 96.9%; in [4], 106%; in assay [5], 106%; in assay [6] it was 91.1%. The growth is 87.8% in assay [7]; 101% in assay [8]; 116% in assay [9]; 116% in assay [10]; 96.8% in assay [11]; 114% in assay [12]. Further, the growth in [13] is 97.8%; in [14] it was 108%; in assay [15] it was 115%; in assay [16], 96.7%; in assay [17], 99.7%; in assay [18], 81.7%. In addition, the growth in assay [19] is 104%.
In the case of `C=C(c1ccc(N(C)C)cc1)c1ccc(N(C)C)cc1`, the growth in assay [1] was 16.2%; in assay [2] it was 44.3%; in assay [3] it was 29.7%; in [4], 23.1%; in assay [5], 6.37% (active); in assay [6] it was -2.12% (active). Further, the growth was 30.8% in assay [7]; 34.6% in assay [8]; -4.63% (active) in assay [9]; 20.3% in assay [10]; 5.61% (active) in assay [11]; 20.6% in assay [12]. Further, the growth is -11% (active) in [14]; 31.2% in assay [15]; 21% in [16]; -44.9% (active) in assay [17]; 52.3% in assay [18]; -47.2% (active) in assay [19].
Regarding `CC(=O)OC/C(C)=C\CC(C)COC(C)=O` (stereo not given), the growth is 112% in [1]; 103% in [2]; 102% in [3]; 96.9% in assay [4]; 102% in assay [5]; 69.8% in [6]. The growth is 106% in assay [7]; 96.7% in assay [8]; 104% in assay [9]; 114% in assay [10]; 103% in assay [11]; 102% in [12]. Moreover, the growth in assay [13] was 99.7%; in assay [14], 97.1%; in [15], 109%; in assay [16] it was 94.6%; in assay [17], 116%; in [18], 102%. Moreover, in [19], the growth is 96.4%.
Regarding `CN=S(=O)(OCCCCCOS(=O)(=NC)c1ccc(C)cc1)c1ccc(C)cc1` (stereo not given), the growth was 89.1% in assay [1]; 86% in assay [2]; 101% in assay [3]; 101% in assay [4]; 55.7% in assay [5]; 59.2% in [6]. Moreover, the growth in assay [7] is 119%; in [8], 99.3%; in [9] it was 113%; in [10] it was 85.7%; in [11] it was 70.4%; in [12], 100%. Further, the growth in assay [13] is 97.2%; in assay [14], 123%; in assay [15] it was 99%; in assay [16] it was 91.6%; in [17], 90.7%; in assay [18], 124%. The growth in [19] is 96.9%.
In the case of `Clc1ccc(/C=C/c2ccccn2)cc1`, the growth in assay [1] is 91.2%; in [2], 101%; in [3], 107%; in assay [4], 94.7%; in assay [5] it was 104%; in assay [6], 56.3%. Further, the growth was 92.2% in [7]; 98.1% in assay [8]; 105% in assay [9]; 109% in assay [10]; 107% in assay [11]; 108% in assay [12]. Besides, the growth is 98.9% in assay [13]; 116% in [14]; 91.3% in assay [15]; 100% in [16]; 94.2% in [17]; 103% in assay [18]. Besides, the growth in assay [19] is 101%.
